Data taken from PubChem BioAssay (NCI).
About 83,000 compounds went through this panel and 20% of them were active in at least one assay; those are over-represented in the sample as a whole.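 In brief: 96-well plates, 48 h treatment, single concentration, percent growth endpoint.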 The source made the active and inactive calls. How the source made its calls: active means growth percent below 10; inactive means the rest.

Columns and labels:
Experiment in all cases: NCI-60 one-dose screen, 48 h (100 = growth as untreated, 0 = no growth, -100 = all killed)
Conditions in all cases: 10 µM unless noted
[1] = system: NCI-H23 lung
[2] = system: NCI-H226 lung
[3] = system: NCI-H322M lung
[4] = system: HOP-62 NSCLC
[5] = system: NCI-H460 lung
[6] = system: HOP-92 NSCLC
[7] = system: NCI-H522 lung
[8] = system: A549/ATCC NSCLC
[9] = system: 786-0 renal
[10] = system: COLO 205 colon

Measured: growth

C=C(C)[C@@H]1CC[C@]2(C(N)=O)CC[C@]3(C)[C@H](CC[C@@H]4[C@@]5(C)C/C(=C/c6cccnc6)C(=O)C(C)(C)[C@@H]5CC[C@]43C)[C@@H]12
inactive: [1] 18.9% [100 µM] | [3] 12.7% [100 µM] | [6] 16.8% [100 µM] | [8] 14.2% [100 µM] | [9] 18.1% [100 µM]
active: [2] 9.08% [100 µM] | [4] 3.06% [100 µM] | [5] -42.8% [100 µM] | [7] -16.8% [100 µM] | [10] -23.6% [100 µM]

Cc1ccc(Oc2c(/C=N/NC(=O)Cn3c(=O)sc4ccccc43)c(C)nn2-c2ccccc2)cc1
inactive: [1] 50.6% | [2] 62% | [3] 67.3% | [4] 71.5% | [5] 52% | [6] 46.1% | [7] 46.7% | [8] 32.8% | [9] 80.9% | [10] 42.4%

CCOC(=O)c1c[nH]n2c(=S)ncnc12
inactive: [1] 97.4% | [2] 97.4% | [3] 110% | [4] 89.8% | [5] 115% | [6] 113% | [7] 96.8% | [8] 106% | [9] 95.8% | [10] 100%

O=C(O)c1cc([N+](=O)[O-])ccc1Br
inactive: [1] 105% | [2] 97.8% | [3] 94.1% | [4] 109% | [5] 105% | [6] 91.4% | [7] 97.3% | [8] 101% | [9] 102% | [10] 115%

CC1(C)CC(=O)c2c(ccc(C(=O)C[C@@H](N)CO)c2N)O1
active: [3] 5.96% | [4] 2.01% | [5] 4.1%
inactive: [1] 45.9% | [2] 27.5% | [6] 82.7% | [7] 20.1% | [8] 15.3% | [9] 66.7% | [10] 17.9%

N#Cc1c(N2CCOCC2)nc(=S)[nH]c1-c1ccco1
active: [6] -11.6%
inactive: [1] 74.5% | [2] 63.2% | [3] 74.5% | [4] 35.7% | [5] 50.1% | [7] 49.6% | [8] 83.6% | [9] 65.8% | [10] 75.7%

O=C(Nc1ccc(Nc2ccncc2)cc1)c1ccc([N+](=O)[O-])cc1
active: [10] -50.3%
inactive: [1] 81% | [2] 91.1% | [3] 90.4% | [4] 61.7% | [5] 77.5% | [6] 51.1% | [7] 52.6% | [8] 72.4% | [9] 56.7%

CN(C)CCOc1ccc(/C(=C(/CCCl)c2ccccc2)c2ccccc2)cc1
active: [4] -18.8% | [5] -73.3% | [6] -4.94% | [9] -28.5% | [10] -93.6%
inactive: [1] 28.5% | [2] 59.1% | [3] 37.1% | [7] 10.8% | [8] 26.4%

Nc1nc(Cl)c2ncn(Cc3cc4c(cc3I)OCO4)c2n1
inactive: [1] 75.2% | [2] 85.8% | [3] 65.4% | [4] 36.1% | [5] 18% | [6] 82.4% | [7] 14.7% | [8] 45.6% | [9] 44.4% | [10] 21.1%

O=[N+]([O-])c1cccc(/C=C/c2ccc3ccccc3n2)c1
inactive: [1] 85.8% | [2] 82.9% | [3] 74.3% | [4] 55.5% | [5] 77.1% | [6] 66.6% | [7] 47.5% | [8] 79.5% | [9] 70.4% | [10] 91.7%
